From PubChem
The sample as a whole holds a higher share of hits than the screen did.
nsP2pro primary = inhibitors of chikungunya virus nsP2 protease | Q8JUX6 | FRET peptide cleavage, nsP2pro, fluorescence 1 h | Potency, µM (series often up to 24.9 µM), usual class: inhibitors | 31,000 compounds, 1.1% hits | AID 1964107; note: nearly all actives have a fitted effect of over 60% in size
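Purified recombinant nsP2pro (150 nM final) in 10 mM Tris-HCl pH 8.0 with 0.01% Tween 20 was preincubated 15 min at room temperature with compound (7 concentrations, up to 25 uM). FRET peptide 2 substrate (2.5 uM final) was then added; fluorescence was read after 1 h.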
CHIKV nsP2 cell = secondary cell-based test for CHIKV nsP2 protease inhibitors. shares compounds with nsP2pro primary. cell-based CHIKV nsP2 protease reporter assay. Potency, µM (titrated, usually from 51.1 µM), actives largely listed as inhibitors. 450 compounds, 10% hits. AID 1964100; note: nearly all actives have a fitted effect of over 70% in size
NSP2 full ctr = full-length CHIKV NSP2 protease inhibition, selectivity | shares compounds with nsP2pro primary | Full-length CHIKV NSP2 protease enzymatic counterscreen | Potency, µM (series often up to 50.7 µM), hits mostly inhibitors | 410 compounds, 39% hits | AID 1964101; note: nearly all actives have a fitted effect of over 65% in size
Furin counter = selectivity counter-screen for CHIKV nsP2 protease inhibitors: human furin. shares compounds with nsP2pro primary. Potency, µM (highest dose often 50.6 µM), actives largely listed as inhibitors. Recombinant human furin enzymatic counterscreen, fluorogenic substrate. 410 compounds, 6% hits. AID 1964102
nsP2 NS23 pep = nsP2pro inhibition on native NS2/3 peptide substrate; shares compounds with nsP2pro primary; Purified CHIKV nsP2 protease, endogenous NS2/3 peptide cleavage; Potency, µM (top dose mostly 51 µM), most hits filed as inhibitors; 410 compounds, 34% hits; AID 1964103; note: nearly all actives have a fitted effect of over 55% in size
Papain counter = papain protease inhibition, counterscreen for nsP2pro inhibitors. Potency, µM (series often up to 51 µM), usual class: inhibitors. shares compounds with nsP2pro primary. 410 compounds, 5% hits. purified papain protease activity, enzymatic inhibition
nsP2pro conf qHTS = confirmation of CHIKV nsP2 protease inhibitors; 410 compounds, 43% hits; shares compounds with nsP2pro primary; CHIKV nsP2 protease enzymatic activity, qHTS; AID 1964105; Potency, µM (titrated, usually from 25.5 µM), actives largely listed as inhibitors; note: nearly all actives have a fitted effect of over 75% in size
HCV NS3 4A cs = HCV NS3/4A protease inhibition, counterscreen; AID 1964106; HCV NS3/4A protease biochemical counterscreen; shares compounds with nsP2pro primary; 410 compounds, 20% hits; Potency, µM (highest dose often 50.9 µM), hits mostly inhibitors; note: nearly all actives have a fitted effect of over 55% in size
Of the large screens only hits and unclear results are named; the others gave an inactive call (follow-up assays come after a bar, where shown). Calls come from the whole dose curve.

C=CCNc1oc(-c2cccc3ccccc23)nc1C#N	none
CCCS(=O)(=O)NC[C@H]1C[C@@H]2CCN1C[C@@H]2c1cc(C(CC)CC)nc(-c2ccncc2)n1	none
CCOC(=O)[C@@H]1CN([S+](=O)([O-])Cc2ccccc2)[C@H]2c3ccc(OC)cc3O[C@@H]12	none
CS(=O)(=O)/C=C/c1nc(Nc2cc(F)cc(F)c2)c2ncn(CC(F)F)c2n1	none
C=C(C)CNc1ccc(C(C)C(=O)O)cc1 (stereo not drawn)	nsP2pro primary 8.8µM | CHIKV nsP2 cell inactive | NSP2 full ctr inactive | Furin counter inactive | nsP2 NS23 pep inactive | Papain counter inactive | nsP2pro conf qHTS inactive | HCV NS3 4A cs inactive
NC(=O)C1CCN(c2nc(-c3ccc(OCc4ccccc4)cc3)cs2)CC1	none
CCCCCCCCCCCCCCCCOCCCOP(=O)(O)COC(CO)Cn1ccc(N)nc1=O (stereo not drawn)	none
O=C(N[C@@H]1CCN(C(=O)CCCn2cccn2)C[C@H]1O)c1ccccn1	none
COc1cccc(CC(=O)N2CC[C@@H](NC(=O)c3cnccn3)[C@H](O)C2)c1	none
O=C(Nc1cccc(Cc2ccccc2)n1)c1ccc(-c2cccc([N+](=O)[O-])c2)o1	nsP2pro primary 10µM | CHIKV nsP2 cell inactive | NSP2 full ctr inconclusive | Furin counter inactive | nsP2 NS23 pep inactive | Papain counter inactive | nsP2pro conf qHTS inconclusive | HCV NS3 4A cs inactive
CN(C)C(=O)N1CCN(c2ccc(Cl)nn2)C(=O)C1	none
C=C1C(=O)O[C@@H]2C3=C(C)CCC[C@]3(C)CC[C@@]12O	nsP2pro primary 3.1µM | CHIKV nsP2 cell inconclusive | NSP2 full ctr inconclusive | Furin counter inactive | nsP2 NS23 pep 18µM | Papain counter inactive | nsP2pro conf qHTS inconclusive | HCV NS3 4A cs inactive
O=C(Nc1ccc(=O)n2c1[C@@H]1C[C@@H](CN(C(=O)COc3ccccc3)C1)C2)c1ccccc1	none
O=C(NCc1ccc(Cl)cc1)c1c[nH]c2ncccc12	none
COc1ccc([N+](=O)[O-])c(S(=O)(=O)c2ccc(Cl)cc2)n1	nsP2pro primary 6.3µM | CHIKV nsP2 cell 2.1µM | NSP2 full ctr 23µM | Furin counter inactive | nsP2 NS23 pep 5.8µM | Papain counter inactive | nsP2pro conf qHTS inactive | HCV NS3 4A cs inactive
C=CCNC(=O)N[C@H]1[C@H](O)[C@@H](NCCOC)[C@@H]2OC[C@H]1O2	none
COc1cc(CO)ccc1O[C@@H]1O[C@H](CO)[C@@H](O)[C@H](O)[C@H]1O	none
O=C(NCc1ccnc2[nH]ccc12)c1ccccc1Cl	nsP2pro primary 4.5µM | CHIKV nsP2 cell 24µM | NSP2 full ctr 4.7µM | Furin counter inactive | nsP2 NS23 pep 19µM | Papain counter inactive | nsP2pro conf qHTS 12µM | HCV NS3 4A cs 3µM
CC(=O)N[C@H](Cc1ccc2ccccc2c1)C(=O)N[C@H](Cc1ccc(Cl)cc1)C(=O)N[C@H](Cc1cccnc1)C(=O)N[C@@H](CO)C(=O)N[C@@H](Cc1ccc(O)cc1)C(=O)N[C@H](CCCNC(N)=O)C(=O)N[C@@H](CC(C)C)C(=O)N[C@@H](CCCN=C(N)N)C(=O)N1CCC[C@H]1C(=O)N[C@H](C)C(N)=O	none
COCCN1CC(c2n[nH]c(C3CCOCC3)n2)CCC1=O (stereo not drawn)	none
Cc1ncc(COP(=O)(O)O)c(C=O)c1O	nsP2pro primary inconclusive | CHIKV nsP2 cell inactive | NSP2 full ctr inactive | Furin counter inactive | nsP2 NS23 pep inactive | Papain counter inactive | nsP2pro conf qHTS inactive | HCV NS3 4A cs inactive
C=CC1(C)CC2CCC3C(C)(C(=O)O)CCCC3(C)C2=CC1=O (stereo not drawn)	none
CCCS(=O)(=O)N1C[C@@H]2C(=O)N(CCC3CCN(C(C)C)CC3)C(=O)[C@@H]2C1	none
Cn1nc(C2CCCC2)cc1[C@H]1CN2CC[C@H]1C[C@@H]2CNC(=O)c1cccs1	none
